Out of some 69,000 compounds screened, about 8,600 (12%) showed an effect of 50% or more. The list comes from a sample in which strong results are over-represented; it also holds similar structures and randomly drawn compounds.
System: Plasmodium berghei
Assay: Screen against P. berghei liver stage (PbLuc), transformed with Luciferase, at 10uM
Format: functional, HepG2
Details: tested at 10 uM

`COc1cccc(NC(=O)Cn2cc(-c3ccccc3)ncc2=O)c1` was tested. Which INHIBITION did it give?
Its INHIBITION is 28.2%.

With `COC(=O)[C@@H]1Cc2[nH]cnc2CN1Cc1cc2ccccc2o1` as the compound, how does the INHIBITION read?
The INHIBITION was 56.8%.

How did the INHIBITION turn out when `COCC(=O)N1CCC2(CC1)CN(c1ncccn1)CCO2` was run?
The INHIBITION was 57.9%.

`Cc1nc(Cn2c3c(ccc2=O)CC(NC(C)C)CC3)cs1` (stereo unspecified) was tested. Which INHIBITION did it give?
The INHIBITION was 13.6%.

`CCOCn1cc(NC(=O)C2CCN(S(C)(=O)=O)CC2)cn1` was tested. Which INHIBITION did it give?
Its INHIBITION is 38.2%.

`CCNC(=O)C1CCCN(c2ccc(C#N)cc2C(F)(F)F)C1` (stereo unspecified) was tested. Which INHIBITION did it give?
Its INHIBITION is 26.3%.

For `O=C(CC1Cn2ncnc2NC1=O)Nc1cccc(C(F)(F)F)c1` (stereo unspecified), which INHIBITION is on record?
The INHIBITION was 54%.

For `CS(=O)(=O)NC[C@H]1OC[C@H]2CN(Cc3ccsc3)CC[C@H]21`, which INHIBITION is on record?
The INHIBITION was -24.1%.

How did the INHIBITION turn out when `COc1cccc(-c2ncc(CN3C[C@H]4CC[C@@H](C3)N(C)C4=O)s2)c1` was run?
Its INHIBITION is 78.9%.

`CCc1ccc(CNc2cc(N3CCCC3CO)ncn2)s1` (stereo unspecified) was tested. Which INHIBITION did it give?
The INHIBITION was 49.1%.

How did the INHIBITION turn out when `Cn1cc(NC(=O)c2cccc3cccnc23)ccc1=O` was run?
Its INHIBITION is -10.8%.

For `CC(Nc1ncnc2c1CCNC2)c1ccc2c(c1)CCCC2` (stereo unspecified), which INHIBITION is on record?
Its INHIBITION is 88.6%.

How did the INHIBITION turn out when `O=C1CCNc2ccc(F)cc2CN1Cc1ccco1` was run?
Its INHIBITION is 1.8%.

How did the INHIBITION turn out when `COCC(=O)N1CC[C@@H]2CN(Cc3cccnc3)S(=O)(=O)[C@@H]2CC1` was run?
Its INHIBITION is 43%.

With `CC(=O)N1CCN(C2CCc3ccccc32)CC1` (stereo unspecified) as the compound, how does the INHIBITION read?
The INHIBITION was 64.7%.

How did the INHIBITION turn out when `Cc1cc(NCc2ccco2)nc2[nH]nc(N)c12` was run?
Its INHIBITION is 61%.

With `Cc1cnn(CC(C)NCC(=O)NCCOc2ccccc2)c1` (stereo unspecified) as the compound, how does the INHIBITION read?
The INHIBITION was -0.96%.

How did the INHIBITION turn out when `CCN(Cc1cccc(Cl)c1)Cc1ncc(C(C)(C)C)o1` was run?
Its INHIBITION is 49%.

For `CN1CC[C@H]2OCC[C@@H](C(=O)NCc3ccco3)[C@@H]2C1`, which INHIBITION is on record?
Its INHIBITION is 18.3%.

`CN(Cc1ccc(N2CCOCC2)cc1)Cc1noc(C(C)(C)C)n1` was tested. Which INHIBITION did it give?
The INHIBITION was -8.51%.

With `CS(=O)(=O)N1C[C@H]2CNC[C@@]2(C(=O)NCCOc2ccccc2)C1` as the compound, how does the INHIBITION read?
The INHIBITION was 18.6%.

Which INHIBITION does the source give for `CC(c1c(F)cccc1F)N1CCN(Cc2nccn2C)CC1` (stereo unspecified) here?
The INHIBITION was 19.2%.

`Cn1ccc(C(=O)NC2CCC23CCN(Cc2ccc(F)cc2)CC3)c1` (stereo unspecified) was tested. Which INHIBITION did it give?
Its INHIBITION is -9.02%.

For `O=C(CN1CCC(OCC2CCCO2)CC1)NCC(F)(F)F` (stereo unspecified), which INHIBITION is on record?
The INHIBITION was 1.2%.

How did the INHIBITION turn out when `Brc1cccc(-c2noc(C3COCCO3)n2)c1` (stereo unspecified) was run?
The INHIBITION was -99.3%.

For `O=C(NCCc1coc(-c2ccc(F)cc2)n1)NCC1CCOC1` (stereo unspecified), which INHIBITION is on record?
Its INHIBITION is 13.8%.

`Cc1nnc(CN2CCCC(CCc3ccccc3C(F)(F)F)C2)o1` (stereo unspecified) was tested. Which INHIBITION did it give?
Its INHIBITION is 27.2%.

For `O=C(CC1CCN(CCc2ccccc2)CC1)NC1CCOCC1`, which INHIBITION is on record?
The INHIBITION was 25.8%.

`CNC(=O)CCS(=O)(=O)Cc1cc(Cl)c2c(c1)OCCCO2` was tested. Which INHIBITION did it give?
Its INHIBITION is -11.4%.

How did the INHIBITION turn out when `NC1CCCN(C(=O)c2csc(-c3ccc(C(F)(F)F)cc3)n2)CC1` (stereo unspecified) was run?
The INHIBITION was 32.4%.

How did the INHIBITION turn out when `Cc1ccnc(NC(=O)c2ccc(Br)o2)c1` was run?
Its INHIBITION is -51.5%.

How did the INHIBITION turn out when `O=C(NCc1cccs1)[C@H]1CC[C@@H]2[C@@H](CCN2Cc2ccoc2)O1` was run?
The INHIBITION was -5.31%.

Which INHIBITION does the source give for `CCn1nc(C)c(NC(=O)CN(C)C(C)c2nccs2)c1C` (stereo unspecified) here?
The INHIBITION was -23.4%.

How did the INHIBITION turn out when `CN(C)C(=O)CN1C[C@H]2CC[C@@H](C1)N(C/C=C/c1ccc(F)cc1)C2` was run?
Its INHIBITION is 52.5%.

`CN(C)c1cc(CNC(=O)c2ccc(F)cc2)ccn1` was tested. Which INHIBITION did it give?
Its INHIBITION is -7.35%.

Which INHIBITION does the source give for `O=C(CN1CCCCC1Cn1cncn1)NCCOc1ccccc1` (stereo unspecified) here?
Its INHIBITION is 0.411%.

For `O=C(NC1CCC(O)CC1)c1ccc2nc(-c3ccc(F)cc3)cn2c1` (stereo unspecified), which INHIBITION is on record?
Its INHIBITION is 35.5%.

With `Cn1ccnc1CN1CCC(F)(F)C2(CCN(c3cccnc3)C2)C1` (stereo unspecified) as the compound, how does the INHIBITION read?
Its INHIBITION is 31.2%.

Which INHIBITION does the source give for `O=C(C1CCOC1)N1CCC2(CC1)CN(Cc1nccs1)CCO2` (stereo unspecified) here?
Its INHIBITION is 15.9%.

For `O=C(NCC1CCC2(CC1)OCCO2)c1ccncc1F`, which INHIBITION is on record?
The INHIBITION was 57.7%.

Which INHIBITION does the source give for `CCOC1COC2(CCN(S(=O)(=O)c3cccc(C)c3)CC2)C1` (stereo unspecified) here?
The INHIBITION was 27.6%.

With `COc1ccc(C(=O)N2CCCS2(=O)=O)cc1OC` as the compound, how does the INHIBITION read?
The INHIBITION was 5.03%.

`CN(Cc1ccco1)C(=O)CN1CCCC1Cn1cncn1` (stereo unspecified) was tested. Which INHIBITION did it give?
Its INHIBITION is -4.16%.

Which INHIBITION does the source give for `CNC(=O)c1cccnc1N1CCC(Oc2ccc(F)cc2)CC1` here?
The INHIBITION was 93.6%.

`Cc1cc(C(=O)NCCN2CCC(C)CC2)nn1C(C)(C)C` was tested. Which INHIBITION did it give?
Its INHIBITION is 36.8%.

For `COc1ccc(-n2ncc(C(C)NCc3cnc(SC)nc3)c2C)cc1` (stereo unspecified), which INHIBITION is on record?
Its INHIBITION is 7.6%.

How did the INHIBITION turn out when `O=C(Cc1ccc(Cl)cc1)N[C@@H]1CCC[C@@H](O)[C@@H]1O` was run?
Its INHIBITION is 14.21%.

Which INHIBITION does the source give for `Cc1ccc(CN2CCCn3c(nc(CN4CCCC4)cc3=O)C2)s1` here?
The INHIBITION was 43.2%.

How did the INHIBITION turn out when `Cc1cc(O)c(OCC(=O)/N=c2\[nH]cc(C)s2)cn1` was run?
Its INHIBITION is -48.2%.

Which INHIBITION does the source give for `COc1cnc(C2(O)CCN(C(=O)c3ccco3)CC2)c(OC)n1` here?
The INHIBITION was 29.3%.

For `CNc1snc(C)c1C(=O)NC(C)CC(=O)c1cccs1` (stereo unspecified), which INHIBITION is on record?
Its INHIBITION is 44.6%.

`COc1cc(C(=O)NS(=O)(=O)c2ccc(C#N)cc2)ccc1C` was tested. Which INHIBITION did it give?
Its INHIBITION is 15.5%.

With `CC1(C(=O)N2CCN(C3CCCC3)CC2)CNCCO1` (stereo unspecified) as the compound, how does the INHIBITION read?
Its INHIBITION is -21.4%.

Which INHIBITION does the source give for `O=S(=O)(CCN1CCCC1Cn1cncn1)c1ccccc1` (stereo unspecified) here?
The INHIBITION was -43.6%.

For `c1cc2c(c(-c3cc(N4CCOCC4)ncn3)c1)CCNC2`, which INHIBITION is on record?
Its INHIBITION is 58.6%.

Which INHIBITION does the source give for `Cn1nnc2c1CCN(C(=O)C1CC1)C2COCCN1CCCC1` (stereo unspecified) here?
The INHIBITION was -6.23%.

For `COC(=O)N1CC(C)=C(C)CN1C(=O)Nc1ccc(Cl)c(Cl)c1`, which INHIBITION is on record?
The INHIBITION was -52.3%.

With `O=C([C@@H]1CSCN1)N1CC2(CCNCC2)c2cc(Cl)ccc21` as the compound, how does the INHIBITION read?
Its INHIBITION is 38.5%.

With `O=c1[nH]ccn1CCCN1CC=C(c2cnn(-c3ccccc3)c2)CC1` as the compound, how does the INHIBITION read?
The INHIBITION was -95.3%.

How did the INHIBITION turn out when `Cc1cccc(NC(=O)c2cccc(OCc3nnnn3C)c2)n1` was run?
Its INHIBITION is 60%.

For `CC(C(=O)Nc1ccc(Cl)cn1)n1ccc(C(F)(F)F)n1` (stereo unspecified), which INHIBITION is on record?
The INHIBITION was 42.4%.

For `O=C(c1ccc[nH]1)N1C[C@@H]2CC[C@H]1CN(c1ncccn1)C2`, which INHIBITION is on record?
The INHIBITION was -16.5%.

For `CC(C)N(C)Cc1ncn2c1CN(S(=O)(=O)c1cccs1)CCC2`, which INHIBITION is on record?
The INHIBITION was 38.5%.

With `CC(C(=O)NCCCN1CCN(c2ccccc2)CC1)n1cncn1` (stereo unspecified) as the compound, how does the INHIBITION read?
The INHIBITION was -16%.

`O=C(NC1CC1)c1nc(Cn2c(C(F)F)nc3ccccc32)no1` was tested. Which INHIBITION did it give?
Its INHIBITION is 54.8%.

How did the INHIBITION turn out when `O=C(NC1CCC1)C1=NOC2(CCN(Cc3ccccc3)C2)C1` (stereo unspecified) was run?
The INHIBITION was 57.9%.
